Screening results (PubChem)
BoNT-A LC inh2 – BoNT A light chain protease inhibition; inhibition, % at 10 µM; AID 588499; 360,000 compounds, 0.17% hits; multiplex microsphere protease substrate cleavage, flow cytometry; note: plate controls were buffer without enzyme for full effect and enzyme alone for no effect
Autofluor counter – flagged as autofluorescent in microsphere protease counterscreen. compound autofluorescence counterscreen, microsphere flow cytometry; hits give high values. fluorescence intensity (test concentration not listed). 360,000 compounds, 3.1% hits; in the data active = fluorescence intensity above about 16000; inconclusive = no clear call, values can overlap the other calls
Anthrax LF prot – blocks Bacillus anthracis lethal factor protease; P15917; multiplex microsphere protease cleavage assay, LF; inhibition, % at 10 µM; 360,000 compounds, 0.12% hits; AID 588501; note: plate controls were buffer without enzyme for full effect and enzyme alone for no effect
MazF activator – activators of E. coli MazEF toxin-antitoxin RNase; P0AE70; FAM/BHQ RNA-DNA oligo cleavage fluorescence, 5 h; activation, % at 20 µM; 350,000 compounds, 0.32% hits; in the data active = activation above about 50%
Target sequence (P0AE70 whole entry, looked up): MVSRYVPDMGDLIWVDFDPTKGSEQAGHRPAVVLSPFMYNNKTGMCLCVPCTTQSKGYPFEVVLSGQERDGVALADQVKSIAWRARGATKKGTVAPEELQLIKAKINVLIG
BoNT-F LC inh – blocks Botulinum neurotoxin F light chain protease; Multiplex microsphere protease cleavage assay, flow cytometry; inhibition, % at 10 µM; 360,000 compounds, 0.22% hits; AID 588497; in the data active = inhibition above about 35%, passing the limit was not always enough; inconclusive = no clear call, values can overlap the other calls; note: plate controls were buffer without enzyme for full effect and enzyme alone for no effect
* hit, by the source's call; ? = inconclusive; . = not tested or not shown. Rows were chosen to be rich in hits. Some 3.7% of all compounds tested hit in one or more screens of this group. Cut-off read from the data, not from the text of the source, unless noted: active = inhibition above about 30%; inconclusive = no clear call, values can overlap the other calls; inactive = below that.

SMILES | BoNT-A LC inh2 | Autofluor counter | Anthrax LF prot | MazF activator | BoNT-F LC inh
CCN(CC)CCN1CCN(c2cncc(-c3ccc4ccccc4c3)n2)CC1 | 1 | 4095 | -13 | . | -10
CCCC(=O)Nc1ccc2oc(-c3ccncc3)nc2c1 | 0 | 16375* | -2 | 6 | -1
O=C(Nc1ccccc1C(=O)O)c1ccc(NC(=O)c2ccc(Br)o2)cc1 | -2 | 23730* | -4 | -4 | -1
CCCC(=O)OCC(=O)Nc1ccc2[nH]c(=O)[nH]c2c1 | 0 | 4226 | -6 | -6 | 1
CCN1CCN(C(=O)c2ccccc2N(Cc2ccccc2)S(=O)(=O)c2ccc(C)cc2)CC1 | ? | 21954* | -3 | 16 | 1
COc1ccc(C(=O)Nc2c(Cl)cc(Cl)cc2C(=O)NCCN2CCOCC2)cc1 | ? | 21881* | 0 | -4 | -2
Cc1ccc(Cn2nnc3c(=O)[nH]c(C4CCCN(S(=O)(=O)c5ccccc5)C4)nc32)cc1 (stereo unspecified) | 0 | 4287 | -1 | 10 | 5
CN1CC[n+]2cnc3ccccc3c21 | ? | 18857* | -12 | -5 | 6
CCc1ccc(C(=O)CSc2nc3ccccc3c(=O)[nH]2)cc1 | 0 | 21509* | -6 | 5 | 1
CN(c1ccccc1)S(=O)(=O)c1cccc(Cl)c1Cl | 0 | 4955 | 0 | 5 | -3
CCCNC(=O)CCn1nc(-c2ccc(C)cc2)c2ccccc2c1=O | 0 | 3718 | 6 | 4 | 13
CCOC(=O)C1(C)CCN1C(=O)c1ccccc1Br (stereo unspecified) | 0 | 3298 | -5 | . | 3
COc1ccc(NC(=O)CN(C)C(C)C(=O)N2CCCCC2)cc1 (stereo unspecified) | 1 | 21556* | -3 | 3 | 5
COc1ccc(-n2c(C)nc3cc(C(=O)NCCN4CCOCC4)ccc32)cc1 | ? | 23270* | 1 | -1 | 1
O=C(O/N=C1/CCSc2ccccc21)c1ccc(F)cc1 | ? | 24780* | -3 | -6 | -6
COc1c(OC(C)=O)ccc(/C=C/c2ccc3ccccc3n2)c1[N+](=O)[O-] | -1 | 23285* | 1 | -7 | -6
Cc1ccc(-n2c(O)c(C=Nc3ccc4c(c3)OCO4)c3ccccc3c2=O)cc1C | 1 | 22790* | -5 | -4 | -4
CCOc1cc(C(=S)N2CCCCC2)ccc1OCC(=O)NCc1ccccc1 | ? | 22179* | -1 | 0 | 5
COc1ccc(OC)c(N(CC(=O)Nc2ccccc2C(=O)NCc2ccco2)S(C)(=O)=O)c1 | -1 | 8017 | -4 | 2 | 2
CCC(Oc1cc(Cl)ccc1Cl)C(=O)NN1C(=O)C2C3CCC(C3=C(C)C)C2C1=O (stereo unspecified) | 1 | 4726 | 0 | 4 | 35*
CCCCSc1nc2sc3c(c2c(=O)n1-c1ccccc1)CCN(C)C3 | 52* | 4210 | 14 | 18 | 21
O=C(CCl)Nc1ccc(Oc2cnc3ccccc3n2)cc1 | 3 | 21837* | 0 | 2 | 5
CCn1c(=O)cc(SCC(=O)NCCCN2CCC(C)CC2)c2ccccc21 | 0 | 2605 | 1 | 14 | -1
O=C(O)Cn1cc(C(=O)c2ccccc2)c2ccccc21 | 9 | 18398* | 2 | -4 | 10
Cc1c([N+](=O)[O-])c(C(=O)N2CCCC2)nn1C | 1 | 22515* | -12 | 5 | -1
SMILES | BoNT-A LC inh2 | Autofluor counter | Anthrax LF prot | MazF activator | BoNT-F LC inh
Cc1ccc(S(=O)(=O)Cc2ccc(C(=O)NCc3ccc4c(c3)OCO4)o2)cc1 | ? | 22168* | -2 | -7 | 2
Cc1nc(SCC(=O)c2ccc(F)cc2)n[nH]1 | 1 | 21307* | 0 | 5 | 2
CCCS(=O)(=O)NC(=O)C1(C)CCN(C(=O)CSc2ccccc2)C1 (stereo unspecified) | 0 | 3775 | -7 | . | 0
CN(C)CCNC(=S)Nc1cccc(Cl)c1 | -1 | 23002* | -1 | 8 | -2
CC1(C(=O)NC2CCCCCCC2)CC1(Cl)Cl (stereo unspecified) | -3 | 17224* | -5 | 2 | -3
Cc1cc(N2CCN(C)CC2)nc2ccc(NC(=O)CCC(=O)NCCC3=CCCCC3)cc12 | -2 | 21266* | -1 | -2 | -6
COc1ccc(C2C(C(=O)OCC3CCCO3)=C(C)NC3=C2C(=O)CC(c2ccco2)C3)cc1O (stereo unspecified) | 0 | 23267* | -2 | -3 | -1
O=C(NC(Cc1ccccc1)C(=O)O)/C(=C/c1cccc([N+](=O)[O-])c1)NC(=O)c1cccc(Br)c1 (stereo unspecified) | -5 | 4119 | -5 | -1 | -18
CCCS(=O)(=O)c1c(S(=O)(=O)CCC)c2c(N)cccn2c1C(=O)OC | -1 | 3738 | -2 | 2 | -2
COCC(=O)Nc1nc(-c2ccc(-c3ccccc3)cc2)cs1 | 3 | 3396 | -7 | -6 | -4
Cc1ccnc(NC(=O)COc2ccc3c(c2)CCC3)c1 | . | . | . | 4 | .
CC(C)(C)/C(O)=C(/C#N)c1nc2ccccc2[nH]1 | ? | 23471* | -1 | 10 | -6
C#CC(C)OCC1CNC(=S)O1 (stereo unspecified) | 0 | 3388 | 0 | 12 | 4
O=C1C=C(c2n[nH]nc2-c2ccccc2)C[C@@H](c2ccc(F)cc2)C1 | 0 | 3768 | -3 | 2 | -1
CC(=NCc1ccco1)c1c(O)n(C)c(=O)n(C)c1=O | 1 | 21713* | -1 | 2 | 3
COc1ccc(CNC(=O)C2Cc3c(-c4ccc5c(c4)OCO5)ccnc3O2)cc1OC (stereo unspecified) | 0 | 3799 | -4 | . | 0
Cc1csc(NC(=O)c2nc(-c3ccccc3)n(-c3ccccc3)n2)n1 | 1 | 22922* | 1 | 8 | 2
CCc1ccc(-c2cn(-c3nc(C)cc(C)n3)c(=N)o2)cc1 | -1 | 23477* | -2 | -9 | -3
C=CCOc1ccc(Cl)cc1-c1noc(-c2csc([C@H]3C[C@H](O)[C@@H](CO)O3)n2)n1 | 0 | 3916 | 1 | . | -8
O=C(CCNC(=O)c1ccc(Br)cc1)NCc1ccncc1 | . | . | . | -7 | .
CCCOc1ccc(NC(=O)CC2C(=O)N(C)C(=S)N2Cc2cccs2)cc1 (stereo unspecified) | 0 | 3106 | -3 | 97* | -6
COc1ccc(-c2cc(-c3ccccc3)nc(NN)n2)cc1OC | 0 | 3061 | -5 | 14 | -16
O=C1C2C3C=CC(C2C(=O)N1CCCO)C1C2C(=O)N(CCCO)C(=O)C2C31 (stereo unspecified) | -3 | 21305* | 1 | 7 | -2
O=S1(=O)C[C@H](N2CCC[C@@H]2CO)[C@@H](COCc2ccccc2)N1 | 0 | 6147 | -16 | . | -16
COc1cc(F)ccc1-c1csc(C(O)c2ccc(F)cc2)n1 (stereo unspecified) | 0 | 3952 | 2 | . | -2
CCCCCN(C(=O)CCC(=O)OCC(=O)Nc1cccc(CC)c1)c1c(N)n(CCCC)c(=O)[nH]c1=O | -2 | ? | -1 | -13 | -6
Cn1c(-c2ccc(C(C)(C)C)cc2)n[nH]c1=S | 1 | 2801 | 1 | -1 | -2
CN1CCN(c2nc3cc(N4CCOCC4)ccc3s2)CC1 | 0 | 3777 | -3 | 2 | 0
